High-throughput results as filed in PubChem.
NS1 inh: qHTS Assay for Inhibitors of Influenza NS1 Protein Function; Potency, µM (top dose mostly 46.1 µM); actives 0.4% (n = 270,000); calls by dose curve; also: actives are rising curves; nearly all actives have a fitted effect of over 50% in size
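Growth recovery, yeast-based: influenza A NS1 expressed in S. cerevisiae causes slow growth, and suppressors are detected by OD600. The parent strain without NS1 is used as positive control.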
Pf growth 96h: Primary qHTS for delayed death inhibitors of the malarial parasite plastid, 96 hour incubation. P. falciparum luciferase reporter growth, 96 h. Potency, µM (top dose mostly 28.7 µM), usual class: inhibitors. actives 6.9% (n = 320,000)
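P. falciparum expressing integrated firefly luciferase, in erythrocytes at 2% hematocrit, 0.05% parasitemia, incubated with compounds 96 h at 37 C, 5% CO2. Growth inhibition read as loss of luminescence; two-generation exposure targets delayed-death apicoplast inhibitors.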
HCV inhibitor: qHTS Assay for Inhibitors of Hepatitis C Virus (HCV); Huh7.5.1 HCVcc-Cre infection, luciferase reporter, 44 h; Potency, µM (series often up to 41.8 µM), actives largely listed as inhibitors; actives 3.4% (n = 340,000); AID 651820, 2012
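Whole-lifecycle infectious HCVcc-Cre system; cells 1,000/well, compound then virus (~0.5 moi) added 4 h after plating, 44 h culture. Luciferase read 15 sec following 15 min substrate incubation, room temp.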
SARS PLpro yeast: qHTS of Yeast-based Assay for SARS-CoV PLP. S. cerevisiae expressing SARS-CoV PLpro, growth rescue. actives 0.19% (n = 330,000). AID 485353, 2010. Potency, µM (highest dose often 32.9 µM), actives largely listed as activators; calls by dose curve; also: nearly all actives have a fitted effect of over 55% in size
AMA1-RON2 inh: qHTS for Inhibitors of AMA1-RON; Towards Development of Antimalarial Drug Lead: Primary Screen | Plasmodium falciparum AMA1 (3D7) - RON2 peptide interaction | Potency, µM (doses to about 58.2 µM), actives largely listed as inhibitors | AlphaScreen AMA1-biotinylated RON2 peptide binding | AID 720542, 2013 | actives 0.2% (n = 360,000); also: nearly all actives have a fitted effect of over 45% in size
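AMA1 (3D7) with his tag at 25 nM final met compounds first, then biotinylated RON2 peptide at 25 nM; detection used donor plus acceptor beads, 10 µg/mL apiece, read by AlphaScreen after 30 min at room temperature.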
Pf growth 48h: Primary qHTS for delayed death inhibitors of the malarial parasite plastid, 48 hour incubation. P. falciparum luciferase growth in erythrocytes, 48 h. Potency, µM (top dose mostly 28.7 µM), most hits filed as inhibitors. actives 5.9% (n = 310,000). AID 504832, 2011
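Firefly luciferase activity from engineered P. falciparum reports growth; inhibitors lower the luminescent signal. Cultures contained 2% hematocrit erythrocytes at 0.1% final parasitemia.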
Of the large screens only hits and unclear results are named; the others gave an inactive call. Compounds with a hit are over-represented: about 12% of the library has one in this group of screens. Unless noted, calls follow the shape of the dose curve; as a rule, active = well fitted curve in the direction sought with a large enough effect; inconclusive = small, poorly fitted or top-dose-only effect, or another doubt; inactive = no such curve, though single readings can be large; an effect the other way counts as inactive or inconclusive.

CCOC(=O)Nc1c(C(=O)OC)[nH]c2cc(OC)ccc12	Pf growth 96h inconclusive, HCV inhibitor 25µM
NS(=O)(=O)c1ccc(CCNC(=O)COC(=O)C2COc3ccccc3O2)cc1 (configuration not stated)	none (no result: NS1 inh, Pf growth 96h, Pf growth 48h)
CCOc1ccc(-c2nnc(-c3ccccc3)n2-c2ccccc2)cc1	Pf growth 96h inconclusive
CC(OC(=O)C1CSC2(C)CCC(=O)N12)C(=O)Nc1ccc(F)cc1 (configuration not stated)	none (no result: NS1 inh)
COCCN(C(=O)c1ccccc1)c1nc(-c2ccc(OC)cc2)cs1	Pf growth 96h inconclusive, Pf growth 48h inconclusive
COC(=O)C1=C(C)NC2=C(C(=O)CCC2)C1c1cn(Cc2ccc(Br)cc2)nc1-c1ccccc1 (configuration not stated)	Pf growth 96h 13.1µM, HCV inhibitor inconclusive, Pf growth 48h 8.28µM
Cc1ccc(NC(=O)N(CCCN2CCOCC2)Cc2cc3cc4c(cc3[nH]c2=O)OCO4)cc1	Pf growth 96h 13µM, AMA1-RON2 inh inconclusive, Pf growth 48h 0.93µM
O=C(CSc1nnc2c(n1)[nH]c1ccc(F)cc12)N1CCOCC1	none
Cc1cc(S(=O)(=O)N2CCCOC2CNC(=O)C(=O)NCc2cccs2)ccc1F (configuration not stated)	Pf growth 96h inconclusive
CCn1c2ccccc2c2cc(NC(=O)CC(C)=O)ccc21	HCV inhibitor 13µM
CCOC(=O)N1CCN(S(=O)(=O)c2ccc(C(=O)Nc3ccc4c(c3)C(=O)NC4=O)cc2)CC1	none
CC(=O)Nc1cccc(-c2csc(NCc3ccccc3)n2)c1	Pf growth 96h 10µM, AMA1-RON2 inh inconclusive, Pf growth 48h inconclusive
CCC(CC)NC(=O)c1cccc([N+](=O)[O-])c1C	Pf growth 96h 1.31µM
CCOC(=O)c1c(-c2cccs2)csc1NC(C)=O	Pf growth 96h inconclusive, HCV inhibitor inconclusive
Cc1cc(N2CCOCC2)nc(-c2ccccc2O)n1	Pf growth 96h 2.3µM, HCV inhibitor inconclusive
COc1ccccc1CNC(=O)c1cc2c(C)nn(Cc3ccc(F)cc3)c2s1	Pf growth 96h 12µM, HCV inhibitor 7.1µM, Pf growth 48h inconclusive
O=C1N/C(=N\N=C\c2cccnc2)SC1Cc1ccc(SC(F)F)cc1 (configuration not stated)	HCV inhibitor inconclusive, Pf growth 48h 3.3µM (no result: Pf growth 96h)
O=C(Nc1cccc(Cl)c1)N(CCN1CCOCC1)Cc1cccc(Cl)c1	HCV inhibitor inconclusive, Pf growth 48h inconclusive
CC(C)C[C@H]1CNC(=O)C(=O)N1C[C@H](C)NC(=O)Cc1ccccc1	none
C#Cc1ccc([C@@H]2C=C(C(=O)NCc3ccccc3)O[C@H](OCc3ccc(CO)cc3)C2)cc1	Pf growth 96h inconclusive, Pf growth 48h inconclusive
COc1ccc(Cc2nnc(NC(=O)Nc3ccccc3F)s2)cc1OC	NS1 inh inconclusive, Pf growth 96h 11.7µM, HCV inhibitor inconclusive, Pf growth 48h inconclusive
C[C@H]1CC2[C@@H]3CCC4=CC(=O)C=C[C@]4(C)[C@@]3(F)[C@@H](O)C[C@]2(C)[C@@]1(O)C(=O)CO (some centres not stated)	none (no result: Pf growth 96h, HCV inhibitor, SARS PLpro yeast, AMA1-RON2 inh, Pf growth 48h)
O=C(/C=C/c1ccc2ccccc2n1)c1cc(Cl)ccc1O	Pf growth 96h inconclusive, Pf growth 48h 2.33µM
COc1nc(N(C)C)nc(N(C#N)S(=O)(=O)c2ccc(C)cc2)n1	none
C#CCOCCOCCOCCNc1nc(N2CCN(C(=O)[C@H]([C@@H](C)CC)n3cc([C@@H](N)Cc4ccc(O)cc4)nn3)CC2)nc(N2CCN(C(=O)[C@H]([C@@H](C)CC)n3cc([C@@H](N)Cc4ccc(O)cc4)nn3)CC2)n1	Pf growth 96h 1.85µM, Pf growth 48h 1.85µM
CN(C)N1C(N)=C(C#N)C(c2ccc(Cl)cc2)C2=C1CCCC2=O (configuration not stated)	Pf growth 96h 0.738µM
O=[N+]([O-])/C=C/c1cn(Cc2ccc(Cl)cc2)c2ccccc12	Pf growth 96h inconclusive, HCV inhibitor inconclusive, AMA1-RON2 inh inconclusive, Pf growth 48h 3.7µM
Cc1cccc(CC(=O)Nc2ccc(C(=O)N3CCCCC3)cc2)c1	Pf growth 96h inconclusive (no result: HCV inhibitor)
NCC1OC(O[C@@H]2[C@H](O)[C@@H](OC3C(O)C(N)CC(N)C3OC3OC(CO)C(O)C(O)C3N)O[C@@H]2CO)C(N)C(O)C1O (some centres not stated)	none (no result: Pf growth 96h, HCV inhibitor, SARS PLpro yeast, AMA1-RON2 inh, Pf growth 48h)
OC1COCOC1C(O)C1OCOCC1O (configuration not stated)	none (no result: NS1 inh, Pf growth 96h, SARS PLpro yeast, Pf growth 48h)
Cc1cc(NCCCN2CCOCC2)n2ncc(-c3ccc(Cl)cc3)c2n1	HCV inhibitor 13µM
Cc1ccc(NC(=O)CCN2CCN(C/C=C/c3ccccc3)CC2)cc1C	Pf growth 48h 6.6µM
CCOCCCn1c(=S)[nH]c2cc(C(=O)NCCN(CC)CC)ccc2c1=O	Pf growth 96h inconclusive, HCV inhibitor 13µM, Pf growth 48h inconclusive
CC(C)(C)c1ccc(S(=O)(=O)N2CCN(C(=O)C3=COCCO3)CC2)cc1	Pf growth 96h 13µM, Pf growth 48h inconclusive (no result: NS1 inh)
COc1ccc(-c2ccc(N(C)C)cc2)cc1[C@H]1[C@H]2C=CC[C@@H](C)[C@@H]2C(=O)N1Cc1ccccc1	Pf growth 96h inconclusive, AMA1-RON2 inh inconclusive, Pf growth 48h inconclusive
CCn1c(-c2cc(-c3ccc(OC(C)C)cc3)nc3ccccc23)n[nH]c1=S	Pf growth 96h 1.47µM (no result: Pf growth 48h)
